Compound activity: PubChem BioAssay, several laboratories
CF NFkB inh = cystic fibrosis NF-kB activation inhibition; 360,000 compounds, 0.86% hits; KKLEB NF-kB-GFP reporter, PAF-induced, GFP fluorescence overnight; inhibition, % at 5 µM;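 active means at least 50% inhibition at 5 µM, scaled per plate between neutral and stimulator controls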;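 further: PAF is a Pseudomonas aeruginosa culture filtrate used as stimulus; plate controls were PAF-stimulated DMSO wells for no effect and unstimulated DMSO wells for full effect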
TRPM1 prom inh = reduces MITF-dependent TRPM1 promoter luciferase signal. SK-MEL-5 TRPM1 promoter luciferase, 24 h. inhibition, % at 12.5 µM. 330,000 compounds, 0.83% hits. AID 488899;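 active means mean inhibition across replicates of 60% or more, whatever share of single replicates reaches that level; inconclusive means some that reach 60%, reason not given; inactive means mean inhibition across replicates below 60%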
LMP1 NFkB inh = inhibitors of Epstein-Barr LMP1-induced NF-kappaB reporter; LMP1-induced NF-kappaB luciferase reporter cells, luminescence; 350,000 compounds, 0.69% hits; inhibition, % at 12.5 µM; AID 504558; in the data active means inhibition above about 41%; inconclusive means no clear call, values can overlap the other calls;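 further: 0% = neutral control wells and 100% = reference inhibitor control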
Peg3 promoter = Peg3 promoter activity inhibition. HeLa PEG-Prom luciferase reporter, luminescence, overnight. inhibition, % at 20 µM. 360,000 compounds, 1.7% hits. AID 588405;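 active means inhibition of at least 50% at 20 µM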
KKLEB tox = CF airway cell cytotoxicity counter-screen | KKLEB CF airway cells viability, ATPlite luminescence, overnight; stronger effect = lower value; cells stimulated with P. aeruginosa culture filtrate | activity change (cytotoxicity), % at 5 µM | 360,000 compounds, 0.36% hits | AID 602141;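 active means corrected activity change at or below -50% at 5 µM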
HIF-2a inh = inhibitors of HIF-2a; 786-0 RCC cells HIF-2a reporter, luciferase luminescence, overnight; inhibition, % at 18.8 µM; 360,000 compounds, 0.72% hits;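 active means inhibition of the luminescence signal of 40% or more relative to plate controls, in a single-dose primary screen at 18.75 µM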
An asterisk follows results filed as active; ? = inconclusive; nt = no result shown. An excerpt weighted towards active compounds, which were near 3% of everything screened.

SMILES	CF NFkB inh	TRPM1 prom inh	LMP1 NFkB inh	Peg3 promoter	KKLEB tox	HIF-2a inh
Nc1cc(N)c(OCC(F)(F)F)cc1OCC(F)(F)F	3	65*	-7	-2	-4	11
COc1ccccc1NC(=O)Nc1ccnn1C1CCN(C(=O)C2CCOC2)CC1 (stereo not drawn)	-9	nt	4	8	-5	10
COc1cccc(C(C)(O)c2nc(-c3cnn(C)c3)cs2)c1 (stereo not drawn)	0	nt	nt	16	-4	12
Cc1cccc(S(=O)(=O)NC(=O)C2(C)CCN2C(=O)c2ccccc2)c1 (stereo not drawn)	5	nt	nt	11	-8	3
Cc1ccc(S(=O)(=O)N2CCCC2CNC(=O)C(=O)NCc2ccc3c(c2)OCO3)cc1 (stereo not drawn)	1	nt	-4	23	-1	21
CCNc1ccc(Br)cc(C(=O)/C=C/c2ccccc2Cl)c1=O	-12	31	83*	7	3	23
CCOc1ccc(-c2cnc3ccccc3n2)cc1	-5	43	?	28	-15	71*
C/C(=C\c1ccccc1)C(=O)NCCN1CCOCC1	-4	-1	3	1	-4	-18
NC(=O)C1CCN(c2ncnc3c2c(-c2ccccc2)cn3-c2ccccc2)CC1	17	-5	10	61*	-3	22
CC12CC(O)C3C(CCC4=CC(=O)CCC43C)C1CCC2=CCO (stereo not drawn)	12	6	35	11	-27	18
CC1(C(=O)NS(=O)(=O)c2ccc(Br)cc2)CCN1C(=O)CCC1CCCC1 (stereo not drawn)	-9	nt	nt	0	3	11
Cc1cc(Cl)ccc1NC(=O)CN1CCN(C(=O)c2ccco2)CC1	9	4	1	-3	5	-7
Cn1nc(C(=O)OCC(=O)NCc2ccc(Cl)cc2Cl)c2ccccc2c1=O	-12	nt	-8	-54	10	7
CC(C)n1nnnc1C1c2ccccc2C(=O)N1Cc1ccccc1 (stereo not drawn)	nt	nt	nt	nt	nt	3
O=C(c1ccco1)N1CCN(c2ncnc3scc(-c4cccs4)c23)CC1	26	16	-3	53*	-4	0
CC1C(c2ccccc2)N(C)C(c2ccccc2)C(C)C1(O)C#Cc1ccccc1 (stereo not drawn)	25	6	-6	62*	-18	0
NS(=O)(=O)c1ccc(N=Nc2c(-c3ccccc3)[nH]n(-c3nc(-c4ccccc4)cs3)c2=O)cc1	27	-31	1	71*	11	-48
CCCCOc1ccc2ccccc2c1C=O	0	-59	-23	-154	-3	-155
O=C(/C=C/c1ccccc1Cl)Nc1cccc(S(=O)(=O)NC2=NCCCCC2)c1	-23	-24	-3	-125	1	-186
COc1cc(/C=C/C2=NNC(=O)CC2)cc(OC)c1OC	-12	47	16	61*	5	14
CCOC(=O)c1c(-c2ccc(-c3ccccc3)cc2)csc1NC(=O)CNCCN(C)C	17	39	-13	103*	-8	19
Cc1cc(C)n(CCCN2CCC(C(=O)Nc3cccc(-c4cccc(F)c4)c3)CC2)n1	14	62*	-10	69*	-12	10
COc1cccc(C(=O)n2c(SC)nc3cc4c(cc32)OCCO4)c1	6	-1	4	-77	10	-87
Nc1ccc(C(=O)N/N=C\c2ccc(OC(=O)c3ccccc3Cl)cc2)cc1	-23	-34	-12	-1	-1	-22
CCCCCCCCCCOC(=O)Cn1c(COc2ccccc2OC)[n+](C)c2ccccc21	51*	83*	33	106*	-54*	42*
SMILES	CF NFkB inh	TRPM1 prom inh	LMP1 NFkB inh	Peg3 promoter	KKLEB tox	HIF-2a inh
COC1=C(Nc2ccccc2)C(=O)c2ccccc2C1=O	50*	59	-11	-44	-7	-51
O=C1CC(c2ccc(F)cc2)Sc2ccccc2N1 (stereo not drawn)	0	7	-4	-50	-6	-16
Fc1ccc(CNC(=S)Nc2cccc(C(F)(F)F)c2)cc1	2	-1	10	69*	0	2
C[n+]1c2n(c3ccccc31)N=C(c1ccc(-c3ccccc3)cc1)CS2	25	82*	23	1	-20	-3
Cc1ccc(C(C)C)cc1-n1nnc(-c2cccc(Cc3ccc4ccccc4c3)c2)c1C(C)O (stereo not drawn)	10	nt	16	29	12	3
O=C(Nc1ccc(F)c(Cl)c1)c1cc(C2CCCN(C(=O)c3cccs3)C2)on1 (stereo not drawn)	19	nt	nt	-98	-19	-197
CC1CN(c2ccc([N+](=O)[O-])c(NCCOc3ccc(Cl)cc3)c2)CC(C)N1 (stereo not drawn)	-11	2	-79	77*	-18	-16
CCOC(=O)c1nc(NNC(=O)c2ccc([N+](=O)[O-])cc2)sc1C	-10	27	38	68*	9	-20
CCCCn1c(N)c(N(CCC(C)C)C(=O)COC(=O)c2ccc([N+](=O)[O-])s2)c(=O)[nH]c1=O	20	80*	-22	31	1	-19
CCc1cccc2sc(N3CCN(C(=O)c4ccc([N+](=O)[O-])o4)CC3)nc12	4	77*	-44	2	-5	38
O=c1[nH]c(/C=C/c2ccc(Br)cc2)nc2ccccc12	-2	-65	-31	-267	-25	-364
O=S1(=O)C=C[C@@H](CO)N1Cc1ccc(Br)cc1	-3	nt	nt	17	4	9
CC1CCC(C(C)C)C(OC(=O)C[n+]2cc(-c3ccc(Cl)cc3)n3c2CCC3)C1 (stereo not drawn)	20	29	6	22	-25	-9
O=C1C(N2CCOCC2)=C(n2nnc3ccccc32)C(=O)c2ccccc21	86*	98*	65*	98*	-22	27
COc1ccc(-c2cc(C(=O)Nc3ccc(OC)c(OC)c3)[nH]n2)c(C)c1	6	nt	nt	-61	-6	-57
Cc1ccc(NC(=O)CSc2nnc3c(n2)[nH]c2ccccc23)cc1	-3	3	1	4	-1	4
O=c1c2ccccc2sn1-c1ccc(Cl)cc1	64*	nt	-15	-128	-10	-240
Cc1ccccc1-c1nc(-c2cccnc2)no1	0	-38	-47	-206	3	-228
Cc1sc2nc(CN(C(=O)NC3CCCCC3)C3CCCCC3)[nH]c(=O)c2c1C	-11	20	-1	50*	-5	13
CCCS(=O)(=O)c1c(S(=O)(=O)CCC)c2c(C)cccn2c1C(N)=O	3	2	-1	9	7	7
CC[C@H](C)[C@@H]1OC(=O)[C@@H](C)[C@@H](CC)NC(=O)[C@H](C)N(C)C(=O)C(C)(C)C(=O)C(C)NC(=O)[C@H](Cc2ccccc2)N(C)C(=O)[C@H](C(C)C)N(C)C(=O)CNC(=O)[C@H](CC(C)C)N(C)C(=O)CNC1=O (stereo partly drawn)	91*	nt	nt	87*	-97*	11
Cc1cccc(C)c1NC(=O)CN(C)C(=O)c1ccc(-c2cccc(C(F)(F)F)c2)o1	1	-13	55*	-2	-5	-17
